# Most compounds without a hit are left out; they make up all but 4.6% or so of the library.
# CF NFkB inh = inhibitors of PAF-induced NF-kB signaling, primary screen, cell-based, GFP fluorescence, uHTS. KKLEB NF-kB-GFP reporter, GFP fluorescence overnight. inhibition, % at 5 µM. hit rate 0.86% among 360,000. AID 588850, 2011;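 active = at least 50% inhibition at 5 µM, scaled per plate between neutral and stimulator controls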;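 also: PAF is a Pseudomonas aeruginosa culture filtrate used as stimulus; plate controls were PAF-stimulated DMSO wells for no effect and unstimulated DMSO wells for full effect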
# HIF-2a block = HIF-2a reporter inhibitors, primary screen, luminescence, 786-0 RCC cells | 786-0 RCC cells HIF-2a reporter, luciferase luminescence, overnight | inhibition, % at 18.8 µM | hit rate 0.72% among 360,000 | AID 624352, 2012;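 active = inhibition of the luminescence signal of 40% or more relative to plate controls, in a single-dose primary screen at 18.75 µM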
# Mdm2-MdmX inh = inhibitors of human Mdm2-MdmX association, primary screen, cell-based, luminescence, split luciferase, SaOS-2, uHTS; Protein Mdm4 (Homo sapiens) + E3 ubiquitin-protein ligase Mdm2 (Homo sapiens), …; SaOS-2 split-luciferase Mdm2/MdmX complementation; inhibition, % at 8 µM; hit rate 3% among 330,000; AID 485346, 2010;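 active = inhibition of at least 50% at 8 µM in the primary screen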
# KKLEB tox = cytotoxicity in KKLEB CF airway cells, primary screen, cytotoxicity control for CF NF-kB inhibitor project, cell-based, uHTS, fluorescence assay plates; KKLEB CF airway cells viability, ATPlite luminescence, overnight; active compounds read low; cells stimulated with P. aeruginosa culture filtrate; activity change (cytotoxicity), % at 5 µM; hit rate 0.36% among 360,000;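 active = corrected activity change at or below -50% at 5 µM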
# ABHD5 PLIN5 PPI = ABHD5-PLIN5 interaction inhibitors, primary screen, cell lysate, split luciferase complementation, luminescence; Perilipin-5 (Homo sapiens) + 1-acylglycerol-3-phosphate O-acyltransferase ABHD5 (Homo …; Split G. princeps luciferase complementation, 4 h; inhibition, % at 4 µM; hit rate 0.78% among 360,000; AID 602281, 2012;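 active = inhibition above the mean inhibition across every tested compound plus 3 SD, cut at about 22% in these data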;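 also: 0% = DMSO only wells and the 100% control is not disclosed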
# Peg3 prom inh = Peg3 promoter-driven luciferase inhibitors, primary screen, cell-based, HeLa, luciferase luminescence; hit rate 1.7% among 360,000; AID 588405, 2011; inhibition, % at 20 µM; HeLa PEG-Prom luciferase reporter, overnight;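 active = inhibition of at least 50% at 20 µM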
# * hit, by the source's call; · = no result given.
SMILES,CF NFkB inh,HIF-2a block,Mdm2-MdmX inh,KKLEB tox,ABHD5 PLIN5 PPI,Peg3 prom inh
CCNc1ccc(Br)cc(C(=O)/C=C/c2ccc(Cl)cc2Cl)c1=O,-10,-1,-4,-12,47*,23
O=C(COC(=O)/C=C/c1ccc(F)cc1)Nc1cc(C(F)(F)F)ccc1N1CCOCC1,5,22,8,-5,4,-1
CCCCC1CCC(C(=O)NCC(c2ccco2)N2CCOCC2)CC1 (stereo not drawn),6,9,16,-4,0,6
CC1=NN(C(N)=S)C(=O)C1N=Nc1cccc(C(=O)O)c1 (stereo not drawn),0,46*,13,4,9,28
CN(CC(=O)Nc1ccccc1C(F)(F)F)C(=O)CSCc1ccccc1,11,17,15,-2,-4,18
CCCCC(=O)NNC(=O)c1c(O)c2ccccc2[nH]c1=O,-6,11,21,15,-3,9
CC(C)CC(N)c1csc(Nc2cc(Oc3ccccc3)ncn2)n1 (stereo not drawn),36,5,·,8,-1,63*
COc1ccccc1OCC(=O)N/N=C/c1cccc2cccnc12,-14,9,19,11,0,-7
COc1ccc(CNC(=O)COC(=O)c2cc(S(=O)(=O)N3CCOCC3)ccc2O)cc1OC,-8,12,1,0,4,18
CCCc1cnc(Nc2nc(C(N)Cc3ccc(OC)cc3)cs2)nc1 (stereo not drawn),10,-11,·,-18,16,100*
O=S(=O)(Nc1ccc(O)c2ccccc12)c1ccc(F)cc1,84*,9,23,0,-16,-8
Oc1c(C(Nc2cccc(C(F)(F)F)c2)c2cccnc2)ccc2cccnc12 (stereo not drawn),-10,14,21,-1,9,13
CC[C@H](C)C1OC(=O)[C@@H](C)[C@@H](CC)NC(=O)[C@H](C)N(C)C(=O)C(C)(C)C(=O)C(C)NC(=O)[C@H](Cc2ccc(OC)cc2)N(C)C(=O)[C@H](C(C)C)N(C)C(=O)CNC(=O)[C@H](CC(C)C)N(C)C(=O)CNC1=O (stereo partly drawn),96*,34,·,-94*,-6,92*
CC(=O)OCC(=O)C1(O)CCC2C3CCC4=CC(=O)C=CC4(C)C3C(O)CC21C (stereo not drawn),75*,23,0,31,1,-7
NC(=O)c1cccc(-c2coc3c(C(=O)NC4CCCCC4)cccc23)c1,3,-76,·,0,5,-26
Cc1cc(Oc2nc3ccccn3c(=O)c2/C=C(\C#N)C(=O)NC2CCS(=O)(=O)C2)ccc1Cl (stereo not drawn),-16,-8,13,-1,5,66*
COc1cc(OC)c2c(-c3ccccc3)cc(=O)oc2c1C(CCN1CCOCC1)c1ccc2c(c1)OCO2 (stereo not drawn),22,2,30,-18,13,-3
Cc1cccc(NC(c2ccc(O)cc2)c2ccc3ccc(C)nc3c2O)n1 (stereo not drawn),46,55*,18,-14,6,42
CN(C(=O)CSc1nc2ccccc2c(=O)n1C)C1CCS(=O)(=O)C1 (stereo not drawn),19,12,37,19,2,16
CC(=O)OCC(=O)C1(O)CCC2C3CC(C)C4=CC(=O)C=CC4(C)C3(F)C(O)CC21C (stereo not drawn),80*,18,·,19,-4,8
CC(=O)NC(c1cc(Cl)c2ccccc2c1O)C(C)C (stereo not drawn),4,12,7,-15,-5,-5
CCCCNc1c(-c2ccc(OC)c(SC3CCCCC3)c2)nc2cnccn12,21,-19,35,-14,-3,68*
CN(C)S(=O)(=O)c1ccc(NC(=S)NC(=O)C2CCC2)cc1,-2,12,26,7,3,20
CC(CN1CCN(CCOCCO)CC1)CN1c2ccccc2Sc2ccc(Cl)cc21 (stereo not drawn),23,-35,·,-6,14,101*
O=C(C[C@H]1C/C=C\CC[C@H](Cc2ccc(F)cc2)C(=O)OC[C@H]2CCCN2C1=O)N[C@@H](CO)Cc1ccccc1,8,-15,15,6,14,18
SMILES,CF NFkB inh,HIF-2a block,Mdm2-MdmX inh,KKLEB tox,ABHD5 PLIN5 PPI,Peg3 prom inh
Cc1ccc(-n2nnc(-c3nccs3)n2)cc1,-2,51*,23,-52*,8,48
CC1=C(C(=O)Nc2cc(C(=O)NCCCOC(C)C)ccc2C)SCCO1,-13,14,6,5,-6,-3
NS(=O)(=O)c1ccc(-c2ccc(/C=C3\C(=O)Nc4ccccc43)o2)cc1,·,·,18,·,·,·
COc1cccc(N2CCN(C(=S)Nc3ccccc3)CC2)c1,1,7,1,-2,-3,110*
CCOc1ccc(-c2cc(CCCC(=O)N3CCN(c4ccc(OC)cc4)CC3)no2)cc1,22,50*,-8,8,2,7
Cc1ccc(-n2sc3ccccc3c2=O)cc1S(=O)(=O)N1CCCCC1,25,-104,12,12,104*,17
Clc1ccc(/C=C/c2nc3ccccc3[nH]2)c(Cl)c1,-18,-93,-56,-76*,-2,-83
COC(=O)[C@@]1(C)[C@H]2C(=O)N(C)C(=O)[C@H]2[C@H]2CN=C(SC)N21,1,-3,13,4,-7,-11
CC(=O)N(Cc1ccc(F)cc1)C1=C(NCc2ccccc2)C(=O)c2ccccc2C1=O,92*,68*,·,-53*,-12,110*
Cc1cccc(CC2CC(=O)N(c3ccc(C)cc3Br)C2=O)c1 (stereo not drawn),-9,21,10,-12,-3,11
COc1ccc(CNC(=O)c2c(-c3c(F)cccc3Cl)noc2C)cc1,5,11,-4,4,4,6
Cc1ccc(-c2nc3c(Cl)cc(C(F)(F)F)cn3c2Cc2ccccc2C(F)(F)F)cc1,·,5,·,·,-4,·
Cc1coc(NC(=O)CSc2nc(-c3ccc(Cl)cc3)cc(C(F)(F)F)c2C#N)n1,-8,19,44,-13,0,60*
O=C(CNC(=O)c1nn(Cc2ccccc2)c(=O)c2ccccc12)Nc1ccc(F)c(F)c1F,47,-8,26,-56*,0,2
Cc1ccccc1S(=O)(=O)NC(=O)C1(C)CCN1C(=O)c1cccc(F)c1 (stereo not drawn),-23,-2,·,11,-1,-1
COc1cc(-c2cc(NC=O)c3ncc(-c4ccc(C(C)=O)cc4)n3c2)cc(OC)c1OC,16,27,·,-18,-4,57*
CCOc1cc(/C=C2\C(=O)N(CCc3ccc(OC)c(OC)c3)C(C)=C2C(=O)OC)ccc1O,-8,15,8,-16,21,18

# Source: PubChem
